According to PubChem BioAssay AID602412 (Johns Hopkins Ion Channel Center, 2012):
The list shows a part of the results. Activity calls are given as the source filed them.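 Rule for the calls: active = calcium signal rise, corrected for plate position, at least 3 library SD high, with starting brightness within 5 such deviations; inactive = the rest.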

molecular target: Mas-related G-protein coupled receptor member X1 (Homo sapiens) (UniProt Q96LB2); test: MrgX1 receptor agonists, duplicate retest, confirmation, HEK293 cells, Fluo-4 calcium flux (AID 602412); conditions: MrgX1-HEK293, Fluo-4 calcium fluorescence, FDSS, at 10 µM; stronger effect = higher value
Sequence (Q96LB2 whole entry, looked up): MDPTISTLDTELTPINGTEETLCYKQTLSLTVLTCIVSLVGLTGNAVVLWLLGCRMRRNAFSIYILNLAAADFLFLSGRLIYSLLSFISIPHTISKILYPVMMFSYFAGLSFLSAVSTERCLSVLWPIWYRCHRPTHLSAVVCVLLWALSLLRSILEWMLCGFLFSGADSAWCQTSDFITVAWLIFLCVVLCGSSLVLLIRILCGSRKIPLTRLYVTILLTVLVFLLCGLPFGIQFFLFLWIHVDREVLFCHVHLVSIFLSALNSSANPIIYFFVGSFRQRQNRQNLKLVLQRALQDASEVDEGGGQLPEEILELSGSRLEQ

| SMILES | activation | outcome |
| --- | --- | --- |
| COc1ccccc1N(CC(=O)N1CCCCC1)S(=O)(=O)c1ccccc1 | 356% (active) | – |
| Cc1[nH][nH]c(=O)c1C(c1ccc(-c2ccc(Cl)cc2)o1)c1c(C)[nH][nH]c1=O | 187% (active) | – |
| O=C(CCN1CCc2ccccc2C(O)(c2ccccc2)C1)c1ccc2c(c1)OCCO2 (centres undefined) | 192% (active) | – |
| COc1ccc(OC)c(C(=O)c2ccc(Cl)cc2)c1 | – | inactive |
| O=C(CC(O)(C(F)(F)F)C(F)(F)F)Nc1ccc(Cl)c(Cl)c1 | 242% (active) | – |
| Cc1ccc(-n2[nH]c(C)c(/C=N/N3C(=O)c4cccc5cccc(c45)C3=O)c2=O)cc1 | 601% (active) | – |
| O=C(Nc1ccccc1)c1nnsc1S(=O)(=O)c1ccc(Cl)cc1 | 210% (active) | – |
| OCc1ccc(OCCCOc2cccc3cccnc23)cc1 | – | inactive |
| CCCc1[nH]nc2c1C(c1ccc(Br)s1)C(C#N)=C(N)O2 (centres undefined) | 141% (active) | – |
| CC(C)CC(=O)NC(=S)NNC(=O)c1cccc([N+](=O)[O-])c1 | 268% (active) | – |
| COc1ccc(C(=O)NNC(=S)NC(=O)c2ccccc2)cc1 | 570% (active) | – |
| CCCc1cc(=S)n2c([nH]c3ccccc32)c1C#N | 266% (active) | – |
| Fc1ccc2[nH]c3c(N4CCSCC4)ncnc3c2c1 | 252% (active) | – |
| Cc1cc2oc3ccc(NCCC4CCCN4C)cc3c(=O)c2cc1C (centres undefined) | 311% (active) | – |
| COc1ccc(C(=O)NC(=S)NNC(=O)c2c(-c3ccccc3)noc2C)cc1 | 506% (active) | – |
| CCOC(=O)c1[nH]c2ccc(C)cc2c1N=C(C)N(C)C | 185% (active) | – |
| N=C(N)SCc1cccc2ccccc12 | 199% (active) | – |
| O=C1C(=O)N(CC2COc3ccccc3O2)c2ccccc21 (centres undefined) | 226% (active) | – |
| CCN(CC)c1ccc2oc(=O)c(C)nc2c1 | – | inactive |
| CC(C)(C)Nc1c(-c2cccs2)nc2ccccn12 | 181% (active) | – |

| SMILES | activation | outcome |
| --- | --- | --- |
| Cc1c(C)c2c(OCC(=O)N[C@@H](C(=O)O)c3ccccc3)cc3c(c2oc1=O)CCC(C)(C)O3 | – | inactive |
| O=c1c2cc(Br)ccc2nc(-c2cccc(Cl)c2)n1O | 415% (active) | – |
| Cc1nc(C)c(-c2csc(NCCc3ccccc3)n2)s1 | 170% (active) | – |
| O=C(Nc1nnc(-c2ccccc2)o1)c1cc(-c2cccs2)nc2ccccc12 | 141% (active) | – |
| O=C1Cc2ccccc2Sc2ccc(Cl)cc21 | 104% (active) | – |
| Cc1ccnc(-n2sc3ccccc3c2=O)n1 | 170% (active) | – |
| COC(=O)c1ccc(COC(=O)C2CCN(S(=O)(=O)c3c(Cl)cccc3Cl)CC2)o1 | – | inactive |
| CCCCC(=O)NNC(=S)NC(=O)C(c1ccccc1)c1ccccc1 | – | inactive |
| CC(=O)OC(C)C[N+](C)(C)C (centres undefined) | 483% (active) | – |
| COc1ccc(Nc2nc(-c3cccnc3)nc3ccccc23)cn1 | 127% (active) | – |
| COc1ccc2c(c1)OC(O)(C(F)(F)C(F)F)CC2=O (centres undefined) | 373% (active) | – |
| CC1CCCCN1S(=O)(=O)c1ccc(C(=O)Nc2nnc(-c3cccs3)o2)cc1 (centres undefined) | 88.3% (active) | – |
| COc1ccc(C(=O)NC(=S)NNC(=O)CCc2ccccc2)cc1 | 595% (active) | – |
| COC(=O)c1ccc(C2C3=C(Nc4nnnn42)c2ccccc2OC3)cc1 (centres undefined) | – | inactive |
| Cc1ccc(NC2(C#N)C(=O)Nc3ccccc32)cc1 (centres undefined) | 191% (active) | – |
| CC(Oc1ccc2ccccc2c1)C(=O)NNC(=S)NC(=O)c1ccco1 (centres undefined) | 265% (active) | – |
| CCCc1nc2c(c(=O)c3ccccc3n2C)c(=O)n1C1CCCCCC1 | 149% (active) | – |
| CC1(C(=O)O)CCC(C(=O)Nc2ccc(Cl)c(Cl)c2)C1(C)C (centres undefined) | 149% (active) | – |
| Cc1onc(-c2ccccc2)c1C(=O)NNC(=S)NC(=O)c1ccc(F)cc1 | 636% (active) | – |
